Assay results: PubChem BioAssay (NCATS)
Records with an inconclusive call do not appear. Activity calls are given as the source filed them. Unless noted, the call rests on the fitted dose curve.

Key:
[1] = NS1 protein of Zika virus - qHTS assay to identify small molecule inhibitors in human HEK 293 cells (AID 1347053; active means well fitted curve in the direction sought with a large enough effect; an effect the other way counts as inactive or inconclusive; further: nearly all actives have a fitted effect of over 55% in size); details: HEK293 ZIKV MR766 infection, NS1 TR-FRET, 24 h; series mostly up to 46.1 µM
Outline: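 Following 20 h seeding, HEK 293 cells took compound, then 1 h later ZIKV MR766 (MOI = 0.5). Incubation ran 24 h at 37 C before TR-FRET detection of NS1; a drop in signal indicates inhibition.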

[2] = qHTS for Inhibitors of the Functional Ribonucleoprotein Complex (vRNP) of Lassa (LASV) Arenavirus: LASV Primary Screen - GLuc reporter signal (AID 1347082; calls by dose curve; tested in HEK293 reporter line; further: nearly all actives have a fitted effect of over 60% in size); details: LASV minigenome vRNP, Gaussia luciferase reporter; series mostly up to 57.5 µM
[3] = qHTS for Inhibitors of the Functional Ribonucleoprotein Complex (vRNP) of Lassa (LASV) Arenavirus: Viability assay - alamar blue signal for LASV Primary Screen (AID 1347083; calls by dose curve; tested in HEK293 reporter line; further: nearly all actives have a fitted effect of over 80% in size); details: cell viability, alamar blue fluorescence (LASV minigenome counter-screen); series mostly up to 57.5 µM
[4] = qHTS for Inhibitors of the Functional Ribonucleoprotein Complex (vRNP) of Lymphocytic Choriomeningitis Arenaviruses (LCMV): Viability assay - alamar blue signal for LCMV Primary Screen (AID 1347085; calls by dose curve; tested in HEK293 reporter line; further: nearly all actives have a fitted effect of over 80% in size); details: alamar blue viability counter-screen, LCMV vRNP screen cells; series mostly up to 57.5 µM
[5] = target: Nucleoprotein (Lymphocytic choriomeningitis virus (strain Armstrong)) (UniProt P09992); assay: qHTS for Inhibitors of the Functional Ribonucleoprotein Complex (vRNP) of Lymphocytic Choriomeningitis Arenaviruses (LCMV): LCMV Primary Screen - GLuc reporter signal (AID 1347086); details: LCMV minigenome vRNP cell assay, Gaussia luciferase reporter; series mostly up to 57.5 µM; further: nearly all actives have a fitted effect of over 70% in size
[6] = target: Atrial natriuretic peptide receptor 2 (Homo sapiens) (UniProt P20594); assay: Natriuretic polypeptide receptor (hNpr2) antagonism - Pilot subtype selectivity assay (AID 1347050); details: NPR2-expressing cells, cGMP antagonist-mode read-out; series mostly up to 38.3 µM
Outline: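 Pilot selectivity screen against hNpr2: HEK293 cGMP-sensor cells are treated with LOPAC1280 compounds, then with hNppC peptide at 1 nM final. The cGMP-driven luminescence change over 20 min at room temperature is the read-out.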

[7] = target: T1, Tyrosine-protein phosphatase non-receptor type substrate 1 (Homo sapiens) + Leukocyte surface antigen CD47 (Homo sapiens) (UniProt P78324+Q08722); assay: CD47-SIRPalpha protein protein interaction - LANCE assay qHTS validation (AID 1347057; active means well fitted curve in the direction sought with a large enough effect in the signal ratio, with a control signal flat, not every such curve was filed as active; the % refers to the signal ratio); details: Recombinant CD47-His / biotin-SIRPalpha, TR-FRET ratio; series mostly up to 38.3 µM
Outline: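 First, His-tagged CD47 and Eu-labelled anti-His antibody met the compound for 30 min; next, site-specifically biotinylated SIRPalpha was added for 30 min; finally streptavidin-APC was added before reading the TR-FRET ratio.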

[8] = target: T1, Tyrosine-protein phosphatase non-receptor type substrate 1 (Homo sapiens) + Leukocyte surface antigen CD47 (Homo sapiens); assay: CD47-SIRPalpha protein protein interaction - HTRF assay qHTS validation (AID 1347058; active means well fitted curve in the direction sought with a large enough effect in the signal ratio, not every such curve was filed as active; the % refers to the signal ratio;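 further: recombinant soluble extracellular CD47 with His tag and biotinylated SIRPalpha domains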); details: TR-FRET HTRF CD47-His / biotin-SIRPalpha binding, ratio 665/615; series mostly up to 38.3 µM
Outline: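 TR-FRET read (Ch1/Ch2 ratio) of soluble extracellular CD47 and Avi-biotinylated SIRPalpha domains in PBS pH 7.4 with 0.05% IGEPAL; 7-point compound titration. Sequential 30 min room-temperature steps; non-biotinylated SIRPalpha as control inhibitor.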

[9] = target: T1, Tyrosine-protein phosphatase non-receptor type substrate 1 (Homo sapiens) + Leukocyte surface antigen CD47 (Homo sapiens); assay: CD47-SIRPalpha protein protein interaction - Alpha assay qHTS validation (AID 1347059; active means well fitted curve in the direction sought with a large enough effect; an effect the other way counts as inactive or inconclusive;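 further: bead proximity luminescence from CD47 binding SIRPalpha after compound preincubation with SIRPalpha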); details: AlphaScreen CD47-His/biotin-SIRPalpha binding, LOPAC; series mostly up to 38.3 µM
Outline: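 Binding is measured by AlphaScreen proximity: Ni-NTA acceptor beads capture His-CD47, streptavidin donor beads capture biotin-SIRPalpha. Each of three additions (SIRPalpha with compound, CD47, beads) incubates 30 min at room temperature protected from light.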

[10] = target: Parathyroid hormone/parathyroid hormone-related peptide receptor (Homo sapiens) (UniProt Q03431); assay: qHTS for PTHR1 Agonists: Optimization Screen against the NCGC LOPAC library (AID 1347079; active means well fitted curve in the direction sought with a large enough effect; an effect the other way counts as inactive or inconclusive;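 further: GloSensor cAMP luminescence in HEK-293 GP2 cells expressing human PTHR1 with IBMX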); details: HEK293 GP2 PTHR1 GloSensor cAMP luminescence, 1 h; series mostly up to 57.1 µM
Outline: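 Compounds were tested across a qHTS titration. PTHR1-expressing GP2 cells report cAMP rises via GloSensor luminescence after 1 hr compound exposure at 37C with IBMX present.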

Measured: Potency

Chain of Nucleoprotein (Lymphocytic choriomeningitis virus (strain Armstrong)) (P09992 whole entry, looked up): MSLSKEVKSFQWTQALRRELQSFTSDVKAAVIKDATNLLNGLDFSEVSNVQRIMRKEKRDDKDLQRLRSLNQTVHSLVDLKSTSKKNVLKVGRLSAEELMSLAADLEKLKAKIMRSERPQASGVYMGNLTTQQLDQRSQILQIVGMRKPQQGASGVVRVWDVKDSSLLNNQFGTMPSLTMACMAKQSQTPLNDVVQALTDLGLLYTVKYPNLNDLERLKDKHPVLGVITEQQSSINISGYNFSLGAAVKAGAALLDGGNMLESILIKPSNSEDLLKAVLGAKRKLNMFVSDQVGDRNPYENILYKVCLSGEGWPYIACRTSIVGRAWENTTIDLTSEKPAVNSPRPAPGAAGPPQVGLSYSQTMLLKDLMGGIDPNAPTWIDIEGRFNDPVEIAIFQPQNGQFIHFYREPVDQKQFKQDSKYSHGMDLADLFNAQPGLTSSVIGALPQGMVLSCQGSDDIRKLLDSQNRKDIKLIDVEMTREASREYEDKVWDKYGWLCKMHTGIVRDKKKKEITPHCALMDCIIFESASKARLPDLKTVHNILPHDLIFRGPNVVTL
T1 sequence (P78324 whole entry, looked up): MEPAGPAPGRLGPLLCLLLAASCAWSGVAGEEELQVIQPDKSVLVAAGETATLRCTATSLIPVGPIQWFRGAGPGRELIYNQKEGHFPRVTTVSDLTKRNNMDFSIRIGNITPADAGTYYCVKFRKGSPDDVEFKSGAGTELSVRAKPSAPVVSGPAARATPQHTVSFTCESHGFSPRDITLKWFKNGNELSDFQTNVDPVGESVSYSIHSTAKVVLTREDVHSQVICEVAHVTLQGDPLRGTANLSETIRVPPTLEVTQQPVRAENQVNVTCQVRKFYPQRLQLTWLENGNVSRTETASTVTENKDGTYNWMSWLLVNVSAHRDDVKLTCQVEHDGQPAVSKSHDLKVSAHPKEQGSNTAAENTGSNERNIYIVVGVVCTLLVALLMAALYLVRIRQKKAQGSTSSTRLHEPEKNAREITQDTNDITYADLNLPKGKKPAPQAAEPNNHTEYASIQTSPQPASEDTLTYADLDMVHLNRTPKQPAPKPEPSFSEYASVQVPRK
T1 sequence (Q08722 whole entry, looked up): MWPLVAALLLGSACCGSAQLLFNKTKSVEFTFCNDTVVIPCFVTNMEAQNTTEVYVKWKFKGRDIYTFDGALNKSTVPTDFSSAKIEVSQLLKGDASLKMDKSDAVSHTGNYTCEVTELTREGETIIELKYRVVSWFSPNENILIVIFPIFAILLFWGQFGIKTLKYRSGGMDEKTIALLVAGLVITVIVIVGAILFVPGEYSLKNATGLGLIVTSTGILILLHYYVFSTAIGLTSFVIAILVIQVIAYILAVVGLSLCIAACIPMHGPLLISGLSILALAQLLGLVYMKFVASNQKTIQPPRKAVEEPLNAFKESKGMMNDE
Chain of Parathyroid hormone/parathyroid hormone-related peptide receptor (Homo sapiens) (Q03431 whole entry, looked up): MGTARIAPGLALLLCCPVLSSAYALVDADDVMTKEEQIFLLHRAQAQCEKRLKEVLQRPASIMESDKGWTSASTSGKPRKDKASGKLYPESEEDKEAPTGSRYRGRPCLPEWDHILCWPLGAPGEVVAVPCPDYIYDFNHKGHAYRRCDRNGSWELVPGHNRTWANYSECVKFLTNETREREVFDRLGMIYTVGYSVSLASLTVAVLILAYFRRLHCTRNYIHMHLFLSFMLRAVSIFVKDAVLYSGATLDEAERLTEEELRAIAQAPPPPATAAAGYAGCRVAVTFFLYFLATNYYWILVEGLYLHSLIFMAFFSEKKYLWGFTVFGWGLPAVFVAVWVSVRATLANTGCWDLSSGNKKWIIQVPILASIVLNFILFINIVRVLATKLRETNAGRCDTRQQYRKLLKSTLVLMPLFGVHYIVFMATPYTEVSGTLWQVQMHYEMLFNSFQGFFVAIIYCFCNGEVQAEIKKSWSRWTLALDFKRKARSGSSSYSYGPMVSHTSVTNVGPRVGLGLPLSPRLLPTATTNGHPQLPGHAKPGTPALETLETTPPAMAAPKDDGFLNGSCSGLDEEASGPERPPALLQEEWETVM
Chain of Atrial natriuretic peptide receptor 2 (Homo sapiens) (P20594 whole entry, looked up): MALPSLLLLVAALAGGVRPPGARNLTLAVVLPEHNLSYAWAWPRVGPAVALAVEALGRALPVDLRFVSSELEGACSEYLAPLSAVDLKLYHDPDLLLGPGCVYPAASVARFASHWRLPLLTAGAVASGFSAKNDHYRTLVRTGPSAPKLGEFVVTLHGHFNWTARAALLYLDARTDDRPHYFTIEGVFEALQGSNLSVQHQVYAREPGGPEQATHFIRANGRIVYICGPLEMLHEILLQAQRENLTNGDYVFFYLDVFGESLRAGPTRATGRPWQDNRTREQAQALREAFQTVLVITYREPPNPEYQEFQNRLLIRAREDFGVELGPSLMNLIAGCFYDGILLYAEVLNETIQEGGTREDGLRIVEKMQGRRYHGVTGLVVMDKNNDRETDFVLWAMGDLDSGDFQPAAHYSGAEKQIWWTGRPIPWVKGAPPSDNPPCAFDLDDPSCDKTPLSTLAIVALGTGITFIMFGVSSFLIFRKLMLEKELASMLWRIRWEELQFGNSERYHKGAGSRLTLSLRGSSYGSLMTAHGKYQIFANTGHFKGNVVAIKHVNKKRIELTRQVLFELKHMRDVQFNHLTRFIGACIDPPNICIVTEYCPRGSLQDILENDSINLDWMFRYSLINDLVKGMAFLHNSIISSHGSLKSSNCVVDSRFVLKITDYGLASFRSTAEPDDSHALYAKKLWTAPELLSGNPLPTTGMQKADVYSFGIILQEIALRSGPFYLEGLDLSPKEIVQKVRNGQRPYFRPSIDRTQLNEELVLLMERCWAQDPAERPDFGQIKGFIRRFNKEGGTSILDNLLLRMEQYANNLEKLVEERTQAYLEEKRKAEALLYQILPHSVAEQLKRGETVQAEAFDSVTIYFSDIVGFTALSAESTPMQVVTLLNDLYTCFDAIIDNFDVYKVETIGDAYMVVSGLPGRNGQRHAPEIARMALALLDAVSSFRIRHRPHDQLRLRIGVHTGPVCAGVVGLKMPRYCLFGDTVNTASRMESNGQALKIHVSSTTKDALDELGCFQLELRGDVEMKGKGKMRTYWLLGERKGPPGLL

Cc1nc2ccccc2c(=O)n1-c1ccccc1Cl
inactive: [1] | [2] | [3] | [4] | [5]

COC(=O)C1=CCCN(C)C1
inactive: all assays above

CCC(OC(C)=O)C(CC(C)NC)(c1ccccc1)c1ccccc1 (configuration not stated)
inactive: [1] | [2]

ClCCCN1CCN(c2cccc(Cl)c2)CC1
inactive: [1] | [2] | [3] | [4] | [5]

C[C@@H]1CC[C@H]2[C@@H](C)C(=O)O[C@@H]3O[C@@]4(C)CC[C@@H]1[C@]32OO4
inactive: [1] | [2] | [3] | [4] | [5]

COP(=O)(OC)C(O)C(Cl)(Cl)Cl (configuration not stated)
inactive: [1] | [2] | [3] | [4] | [5]

CCOP(=S)(OCC)O/N=C(\C#N)c1ccccc1
inactive: [1] | [2] | [3] | [4] | [5]

OC(O)C(Cl)(Cl)Cl
inactive: [1] | [2] | [3] | [4] | [5]

CCN1CCCC1CNC(=O)C(O)(c1ccccc1)c1ccccc1 (configuration not stated)
inactive: [1] | [2] | [3] | [4] | [5]

O=c1[nH]c2cc(Cl)ccc2n1C1CCNCC1
inactive: [1] | [2] | [3] | [4] | [5]

CCOC(=O)NC(O)C(Cl)(Cl)Cl (configuration not stated)
inactive: [1] | [2] | [3] | [4] | [5]

CNC(=O)Oc1cccc2ccccc12
inactive: [1] | [2] | [3] | [4] | [5]

C[C@H]1CNCCc2ccc(Cl)cc21
inactive: [1] | [2] | [3] | [4] | [5]

CCS(=O)(=O)C(C)(C)S(=O)(=O)CC
inactive: [1] | [2] | [3] | [4] | [5]

CCC1(c2cccc(O)c2)CCCCN(C)C1 (configuration not stated)
inactive: [1] | [2] | [3] | [4] | [5]

CCOC(=O)C(c1c(O)c2ccccc2oc1=O)c1c(O)c2ccccc2oc1=O
inactive: [1] | [2] | [3] | [4] | [5]

COP(=S)(OC)Oc1ccc(Sc2ccc(OP(=S)(OC)OC)cc2)cc1
inactive: [1] | [2] | [3] | [4] | [5]

COc1cc(CC#N)cc(OC)c1OC
inactive: [1] | [2] | [3] | [4] | [5]

COP(=S)(OC)Oc1ccc(S(N)(=O)=O)cc1
inactive: [1] | [2] | [3] | [4] | [5]

C[C@]12CC[C@H]3[C@@H](CCC4=CC(=O)CC[C@@H]43)[C@@H]1CC[C@@H]2O
inactive: [1] | [2] | [3] | [4] | [5]

NC1(c2ccccc2)CCCCC1
inactive: [1] | [2] | [3] | [4] | [5]

O=c1n(Cl)c(=O)n(Cl)c(=O)n1Cl
inactive: [1] | [2] | [3] | [4] | [5]

CCCCCCCCC(=O)NCc1ccc(O)c(OC)c1
inactive: [1] | [2] | [3] | [4] | [5]

C=CCOC(Cn1ccnc1)c1ccc(Cl)cc1Cl (configuration not stated)
inactive: [1] | [2] | [3] | [4] | [5]

O=C(NC(=O)c1c(F)cccc1F)Nc1cc(Cl)c(OC(F)(F)C(F)C(F)(F)F)cc1Cl (configuration not stated)
inactive: [1] | [2] | [3] | [4] | [5]

Nc1ccccc1C(=O)OCC(O)CO (configuration not stated)
inactive: [1] | [2] | [3] | [4] | [5]

CN1C(=O)[C@@H](NC(=O)c2cc3ccccc3[nH]2)N=C(c2ccccc2)c2ccccc21
inactive: [1] | [2] | [3] | [4] | [5]

CNC(C)Cc1ccc2c(c1)OCO2 (configuration not stated)
inactive: [1] | [2] | [3] | [4] | [5]

Cc1cccc(Cc2cnc[nH]2)c1C
inactive: [1] | [2] | [3] | [4] | [5]

CN1C2CCC(C)(C)C1CC(OC(=O)C(O)(c1cccs1)c1cccs1)C2 (configuration not stated)
inactive: [1] | [2] | [3] | [4] | [5]

C[N+](C)(C)CCOC(=O)C(O)(c1ccccc1)c1ccccc1
inactive: [1] | [2] | [3] | [4] | [5]

CN(C)CCc1c[nH]c2ccccc12
inactive: [1] | [2] | [3] | [4] | [5]

CC1=C2[C@H]3OC(=O)[C@@H](C)[C@@H]3CC[C@@]2(C)C=CC1=O
inactive: [1] | [2] | [3] | [4] | [5]

CCCC(C)C1(CC)C(=O)N=C(S)NC1=O (configuration not stated)
inactive: [1] | [2] | [3] | [4] | [5]
